From PubChem BioAssay AID2563 (Broad Institute, 2010)
Hit rate of the full screen: of about 290,000 compounds, about 800 (0.28%) were called active.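 Rule for the calls: active = fall in fluorescence gain of 50% or more versus controls, with final raw signal at or below 3038400; inconclusive = same 50% fall but final raw signal above 3038400; inactive = fall in fluorescence gain under 50%.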 The full list was thinned out, with actives kept by preference.

target: CAAX prenyl protease 2 (Saccharomyces cerevisiae (strain ATCC 204508 / S288c)) (UniProt Q03530); assay: blockers of Rce1 CaaX peptide cleavage – biochemical, fluorescence, cell-free homogeneous, primary screen (AID 2563); details: yeast membranes, quenched prenylated peptide cleavage fluorescence
Sequence (Q03530 whole entry, looked up): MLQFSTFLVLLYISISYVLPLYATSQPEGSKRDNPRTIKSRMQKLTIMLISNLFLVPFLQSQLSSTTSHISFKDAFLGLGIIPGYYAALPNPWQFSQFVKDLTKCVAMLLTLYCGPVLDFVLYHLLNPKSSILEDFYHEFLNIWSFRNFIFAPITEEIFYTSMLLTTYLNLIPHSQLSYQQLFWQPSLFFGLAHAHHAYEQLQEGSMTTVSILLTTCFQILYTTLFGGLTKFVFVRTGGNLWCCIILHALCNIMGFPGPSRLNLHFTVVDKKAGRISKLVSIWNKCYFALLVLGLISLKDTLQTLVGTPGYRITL

outcome, active:
Cc1ccc(-c2csc(N3CCN(c4cc5c(cc4Cl)nc(-c4ccncc4)n5CCOCCO)CC3)n2)cc1
O=C(CC(c1ccccc1)c1ccccc1)NCC(O)c1ccc([N+](=O)[O-])cc1 (stereo not given)
CCCNC(=O)c1c(N)n(-c2ccc(S(N)(=O)=O)cc2)c2nc3ccccc3nc12
COc1ccc(-c2oc3ncn(Cc4ccco4)c(=N)c3c2-c2ccc(OC)cc2)cc1

outcome, inactive:
CCCn1c(C2CCCN2c2nc(-c3ccc(C)cc3)cs2)nc2cc(Cl)c(N3CCCCC3)cc21 (stereo not given)
Cc1ccc(-c2csc(NCCc3nc4cc(Cl)c(Cl)cc4n3CCOCCO)n2)cc1
COc1ccc(Cl)cc1NC(=O)CN(C)C(=O)c1cc(-c2cccs2)nn1-c1ccccc1
COc1cc2ccccc2cc1C(=O)Nc1ccncc1
CCc1nnc(NS(=O)(=O)c2ccc(NC(=O)c3cccc(OC(F)(F)C(F)F)c3)cc2)s1
CC1(C)O[C@H]2CC(=O)OCC23[C@H]2CC[C@@]4(C)[C@H](c5ccoc5)OC(=O)[C@H]5O[C@]54[C@]2(C)C(=O)C[C@@H]13 (stereo not given in full)
CCCNC(=O)c1ccc(N2CCC3(CC2)CC(c2cccc(Br)c2)=NO3)c(NC(=O)c2ccco2)c1
Cc1cccc(N=C2SC(C)CN2C(=O)CN2C(=O)NC3(CCCC3)C2=O)c1 (stereo not given)
CC(=O)NCC(O)c1ccc([N+](=O)[O-])cc1 (stereo not given)
O=C(NCC(O)c1ccc([N+](=O)[O-])cc1)C1CCCCC1 (stereo not given)
Cc1ccc(OCC(=O)Oc2ccccc2[N+](=O)[O-])cc1
Cc1cc(C)c(C)c(S(=O)(=O)N2CCN(C(=O)c3ccc4c(=O)n5c(nc4c3)CCC5)CC2)c1C
COc1ccc(CCNC(=S)N2CCN(S(=O)(=O)c3ccc(F)cc3)CC2)cc1
CC(=O)C12CC(C)=C(C)CC1CC1C3CCC4=CC(=O)CCC4(C)C3CCC12C (stereo not given)
CSc1nsc(NC(=O)Nc2ccccc2)n1
CCN(Cc1ccccc1)C(=O)Cc1ccc(OC)c(S(=O)(=O)N2CCOCC2)c1
O=C(COc1coc(CN2CCN(c3ccccc3)CC2)cc1=O)Nc1ccccc1F
COCCCN(C(=O)CSCc1ccc(C)cc1)c1c(N)n(Cc2ccccc2)c(=O)[nH]c1=O
COc1ccc(N2CCN(S(=O)(=O)c3cc4c5c(c3)C(C)C(=O)N5CCC4)CC2)cc1 (stereo not given)
O=C(Nc1ncccc1O)c1ccc(S(=O)(=O)N2CCCCCC2)cc1
COc1cc(C2C(C(=O)c3cccs3)=C(O)C(=O)N2CCN2CCOCC2)ccc1OCCC(C)C (stereo not given)
Cc1ccc2nc(SCC(=O)N3CC(C)OC(C)C3)nc(=O)n2c1 (stereo not given)
Cc1cccc(C)c1NC(=O)CNC(=O)c1c(C)nn(-c2ccccc2)c1C
CCc1noc(C)c1C(=O)N1CCCSC1=Nc1ccccc1OC
CCCCn1c(N)c(N(CC(C)C)C(=O)C2CSC3(C)CCC(=O)N23)c(=O)[nH]c1=O (stereo not given)
COc1ccc(CNC(=O)COC(=O)CCS(=O)(=O)c2ccc(C)cc2)cc1OC
Cc1c(NC(=O)C(C)Oc2cccc(Cl)c2)c(=O)n(-c2ccccc2)n1C (stereo not given)
O=C(NC1CCCCC1)c1ccc(-c2ccc(Cl)cc2)o1
CCOc1ccc(C(C)=O)cc1COC(=O)CNC(=O)c1cccs1
O=C(COc1coc(CN2CCN(c3ccccc3F)CC2)cc1=O)N1CCc2ccccc21
O=c1[nH]c(/C=C/c2cccc(Br)c2)nc2ccccc12
COc1ccc(NC(=O)CN(C)C(=O)c2ccc(COc3ccccc3)o2)cc1
Cc1ccc(S(=O)(=O)N2CCOCC2)cc1C(=O)Nc1ccccc1N1CCCC1
COc1ccc([C@@H]2[C@@H]3C(=O)N(C(C)(C)C)C(=O)[C@@H]3[C@]3(Cc4ccccc4)C(=O)N(c4cccc(Br)c4)C(=O)N23)cc1
Cc1noc(C)c1C(=O)NCCc1ccc(S(N)(=O)=O)cc1
CCOC(=O)c1c(C)c(C(=O)NCCc2ccc(S(N)(=O)=O)cc2)c(C)n1CC
CN(C)C(CNC(=O)c1cccc(S(=O)(=O)Nc2ccc(Br)cc2)c1)c1ccco1 (stereo not given)
COc1ccc(N2CC(C(=O)NCCN3C(=O)S/C(=C\c4cccnc4)C3=O)CC2=O)c(OC)c1 (stereo not given)
CC1(C)C/C(=N/Nc2ccc([N+](=O)[O-])cc2[N+](=O)[O-])C(C)(C)O1
COc1ccc(C(CNC(=O)c2ccc(NS(=O)(=O)c3ccc(F)c(C)c3)cc2)N(C)C)cc1 (stereo not given)
CCOC(=O)c1cnc2nc(SCc3ccccc3Cl)[nH]n2c1=O
CCOC(=O)c1cc(C(C)C)sc1NC(=O)COC(=O)c1nccnc1N
Cc1nc2ccccc2c(=O)n1-c1ccc(NS(=O)(=O)c2ccc(F)cc2F)cc1
O=C(CNC(=O)c1ccccc1Br)NCCSc1ccc(Br)cc1
COc1ccc(-c2oc3ncnc(NCCCO)c3c2-c2ccc(OC)cc2)cc1
N=c1c2c(-c3ccccc3)c(-c3ccccc3)oc2ncn1Cc1ccco1
